Most compounds without a hit are left out; they make up all but 1.1% or so of the library.
SSB-PriA inh = inhibitors of Klebsiella pneumoniae PriA binding to SSB C-terminal tail, primary screen, biochemical, AlphaScreen; inhibition, % at 33 µM; AlphaScreen SSBct-PriA binding, biotinylated peptide; PriA–SSB C-terminal tail interaction (Klebsiella pneumoniae); 430,000 tested, 0.6% active; AID 1272365, 2023; in the data active = inhibition mostly above about 37%, no sharp cut-off; inactive = mostly below about 20%;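 also: plate controls were negative control peptide for no effect and reference peptide for full effect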
Rv3671c protease = Rv3671c serine protease inhibitors, primary screen, biochemical, fluorescence polarization, M. tuberculosis H37Rv | AID 2606, 2010 | P9WHR9 | 320,000 tested, 0.048% active | inhibition, % at 5.96 µM; in the data active = inhibition above about 38%;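 also: extracellular domain of Rv3671c used as enzyme; 0% = enzyme with DMSO and 100% = no enzyme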
Mtb UGM inh = M. tuberculosis UGM enzyme inhibitors, primary screen, biochemical, fluorescence polarization, single point | 320,000 tested, 0.06% active | inhibition, % at 10 µM | AID 504406, 2011 | purified UGM, fluorescence polarization probe displacement | UDP-galactopyranose mutase (Mycobacterium tuberculosis (strain ATCC 25618 / H37Rv)), …; in the data active = inhibition above about 10%, passing the limit was not always enough
Target sequence (P9WIQ1 whole entry, looked up): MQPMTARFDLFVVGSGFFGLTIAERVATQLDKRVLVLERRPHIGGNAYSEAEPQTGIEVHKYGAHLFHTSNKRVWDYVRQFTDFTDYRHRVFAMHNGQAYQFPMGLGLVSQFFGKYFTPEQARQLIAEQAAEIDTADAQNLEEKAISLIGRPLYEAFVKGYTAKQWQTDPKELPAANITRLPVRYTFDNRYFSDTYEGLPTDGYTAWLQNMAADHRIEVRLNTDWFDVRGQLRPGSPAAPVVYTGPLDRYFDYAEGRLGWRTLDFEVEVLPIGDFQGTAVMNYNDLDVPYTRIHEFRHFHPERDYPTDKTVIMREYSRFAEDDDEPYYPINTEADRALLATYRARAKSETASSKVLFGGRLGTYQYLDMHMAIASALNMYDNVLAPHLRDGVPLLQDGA
RecA splice inh = Mtb RecA intein splicing inhibitors, primary screen, biochemical, fluorescence, HTS; cell-free RecA intein splicing; inhibition, % (test concentration not listed); 290,000 tested, 0.75% active; Protein RecA (Mycobacterium tuberculosis (strain ATCC 25618 / H37Rv)), P9WHJ3; in the data active = inhibition above about 30%;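 also: 0% = vehicle wells and 100% = reference inhibitor control wells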
Mtb betalactam = beta-lactam sensitization of Mtb H37Rv, H37Rv. M. tuberculosis H37Rv growth with meropenem, percent inhibition. inhibition, % at 25 µM. 330,000 tested, 0.27% active;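 also: growth measured after seven days incubation then overnight dye step; 0% = bacteria only wells and 100% = bacteria with antibiotic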
GFP chromophore = counter-screen: blocks GFP chromophore formation, dose response, counter-screen, biochemical, fluorescence, homogeneous; shares compounds with RecA splice inh; cell-free GFP chromophore formation; EC50, µM; 2,100 tested, 83% active
Numbers without * were called inactive; ? = inconclusive; nt = no result shown; ! = not active in a repeat. Unless noted, no rule for the calls is given here.

SMILES	SSB-PriA inh	Rv3671c protease	Mtb UGM inh	RecA splice inh	Mtb betalactam	GFP chromophore
CCN(C(=O)c1ccc2c(Cl)c3c(nc2c1)CCC3)c1ccc(C)c(C)c1	-2.6	-15.9	-2.7	30.1*	5.9	9.08*
CCS(=O)(=O)Nc1cccc(C2=NN(C(=O)c3ccc(Br)o3)C(c3ccco3)C2)c1 (stereo unspecified)	0.0	nt	nt	nt	nt	nt
COc1ccc(C2C(C#N)=C(N)Oc3cc(C)[nH]c(=O)c32)cc1OC (stereo unspecified)	-1.6	-2.4	0.7	-1.3	-4.2	nt
O=C1c2ccccc2C(=O)C12OC2c1ccc(Cl)cc1 (stereo unspecified)	nt	-87.0	-0.5	71.6*	1.1	>38
COc1cc(N2CCN(C(=O)C3CCC(=O)N3)CC2)nc(C)n1 (stereo unspecified)	-6.0	nt	nt	nt	nt	nt
CCOc1ccccc1NC(=O)c1ccc(=O)n(Cc2ccccc2Cl)c1	-1.0	nt	nt	nt	nt	nt
CC(C)N(c1ccccc1)c1ccc(NC(=O)CCl)cc1	8.7	4.0	-0.8	50.5*	100.6	8.67*
O=C(CN1C(=O)S/C(=C/C=C/c2ccccc2)C1=O)Nc1ccc(C(=O)O)cc1	-15.6	-19.4	0.5	20.9	1.0	nt
NC(=S)NN=Cc1cccc(O)c1O	89.9	nt	nt	nt	nt	nt
COc1ccc(Cl)cc1S(=O)(=O)NC[C@](C)(O)CSC	-4.0	nt	nt	nt	nt	nt
COc1ccccc1/C=C/C1(C(=O)NC2CCCC2)CC(=O)N1c1ccc(F)cc1 (stereo unspecified)	-18.4	-13.5	1.7	57.1*	0.2	21.6*
O=C1NC(=O)C(=Cc2ccc(Oc3ccc([N+](=O)[O-])cc3)cc2)C(=O)N1	-8.2	-160.3	-2.8	68.4*	3.5	>38
O=C1C=Cc2ccccc2C1=Cc1[nH]c(=O)[nH]c1O	-6.9	nt	nt	nt	nt	nt
C/C(CC(=O)Nc1cc(C)ccn1)=N\NC(=O)COc1cccc(C)c1	nt	nt	nt	94.2*	nt	6.99*
COC(=O)CC1=Nc2ccccc2N=C(SCC(=O)NCc2ccc(Cl)cc2)C1	-8.0	nt	nt	nt	nt	nt
O=C1C=Cc2ccccc2C1=O	nt	1.5	2.0	38.9*	6.5	9.14*
N#CC(C#N)=NNc1ccc(-n2ccc(C(F)(F)F)n2)cc1	33.6	-12.9	1.8	78.6*	24.6	6.4*
CS(=O)(=O)N1CCC(Oc2ccccc2C(=O)N2CCCCC2CO)CC1 (stereo unspecified)	-2.4	4.8	3.4	48.5*	0.0	>38
O=C(Cc1cccs1)NCCn1nc(C(F)(F)F)cc1C1CC1	-7.0	nt	nt	nt	nt	nt
Cc1cc(=O)n(-c2ccc(Cl)cc2Cl)[nH]1	9.0	nt	nt	nt	nt	nt
O=C(Cn1cnc2c(sc3ncccc32)c1=O)NCc1ccc2c(c1)OCO2	-1.0	nt	nt	nt	nt	nt
Cn1cc(C=C(C#N)C#N)c2ccccc21	-6.5	1.7	?	-1.1	-4.5	nt
COc1cc(/C=C2/C(=O)N(c3ccc(Br)cc3)N=C2C)cc(OC)c1OC	-6.0	nt	nt	62.9*	nt	nt
Cc1ccc(/C=C/S(=O)(=O)NCc2nn(C)c(=O)c3ccccc23)cc1	-4.0	nt	nt	nt	nt	nt
O=[N+]([O-])c1cc(C=Nc2cccc3c(O)cccc23)ccc1Cl	nt	-1.9	3.7	64.4*	27.3	32.5*
SMILES	SSB-PriA inh	Rv3671c protease	Mtb UGM inh	RecA splice inh	Mtb betalactam	GFP chromophore
CC(=NNc1nc2ccc(Cl)cc2o1)c1ccccc1	-0.3	nt	nt	nt	nt	nt
CCCC1C(C#N)=C(N)Oc2n[nH]c(C(C)(C)C)c21 (stereo unspecified)	-2.3	-4.4	2.8	74.4*	-9.8	1.67*
CC(C)c1noc(CCNC(=O)CCN)n1	7.0	nt	nt	nt	nt	nt
Cc1cccc(NC(=S)N/N=C2/CCCCc3ccccc32)c1	nt	-1.7	-0.5	30.0*	-4.3	>38
O=C(NC1CCCCC1)N1CCn2cccc2C1c1ccc(F)c(F)c1 (stereo unspecified)	14.0	nt	nt	nt	nt	nt
Cc1cc(C)n(-c2ccc(NN=C(C#N)C#N)cc2)n1	27.6	2.4	-1.2	57.0*	-3.0	19.3*
CCOC(=O)CCCSc1nnc(CSc2nc(N)c3c4c(sc3n2)CCC4)n1-c1ccccc1	-13.0	nt	nt	nt	nt	nt
CC(C)(C)c1[nH]nc2c1C(c1ccco1)C(C#N)=C(N)O2 (stereo unspecified)	5.7	-1.3	0.0	41.3*	4.7	2.83*
COc1cccc(Nc2c([N+](=O)[O-])cncc2[N+](=O)[O-])c1	11.2	8.3	1.8	54.0*	89.9	20.7*
Cc1[nH][nH]c(=O)c1C(c1ccc(-c2cccc(C(=O)O)c2)o1)c1c(C)[nH][nH]c1=O	-6.3	-109.0	2.0	nt	5.4	nt
Cc1[nH]nc2c1C(c1ccoc1)C(C#N)=C(N)O2 (stereo unspecified)	-6.7	1.2	1.8	83.6*	-3.3	17.9*
Cc1ccc(SCCC#N)cc1	-11.0	nt	nt	nt	nt	nt
CC(=O)NS(=O)(=O)c1ccc(NC(=O)c2coc(NC(=O)C3CC3)n2)cc1	-11.0	nt	nt	nt	nt	nt
COc1ccc(Cn2c(O)c(/C=N/NC(=O)c3ccccc3O)c(=O)[nH]c2=O)cc1	nt	-12.7	0.5	30.7*	2.6	>38
O=C(O)CSc1cc(NS(=O)(=O)c2ccc(Cl)cc2)c2ccccc2c1O	-2.1	-140.9	-3.4	96.3*	14.7	9.76*
CC(CCc1ccc2c(c1)OCO2)=NNC(=S)NC(C)C	1.8	nt	nt	nt	nt	nt
Cc1cccc(N=NC(=S)NNc2cccc(C)c2)c1	51.6*	nt	nt	nt	nt	nt
CCOc1ccc(S(=O)(=O)NCc2cccnc2)cc1C	-3.0	-7.2	-2.2	39.9*	34.1	>38
COC(=O)CCSc1cc(NCCOC(C)=O)c([N+](=O)[O-])c2nonc12	3.5	-3.0	-4.6	53.8*	51.3	24.4*
N#Cc1nccnc1N1CCC(CNC(=O)Nc2cccs2)CC1	-2.0	nt	nt	nt	nt	nt
CC(C)NC(=O)C1CCN(c2nc3ncn(CC(=O)N[C@H]4CCc5ccccc54)c(=O)c3s2)CC1	-9.0	nt	nt	nt	nt	nt
CCC1Nc2ncnc(N3CCc4ccccc4C3)c2N(Cc2ccc(Cl)cc2)C1=O (stereo unspecified)	-1.2	0.1	0.1	nt	13.5	nt
COc1ccc(C(=O)Nc2c(O)ccc3ccccc23)cc1	15.4	-5.1	2.6	-0.3	34.2	nt
CC(=O)n1cc(N(C(=O)CCl)c2ccc(Cl)cc2)c2ccccc21	-5.2	1.9	-1.4	58.7*	99.2	1.28*
CSc1cccc(NC(=O)Cn2c(=O)n(Cc3ccco3)c(=O)c3oc4ccccc4c32)c1	-1.0	nt	nt	nt	nt	nt
COc1ccc(NC(=O)Nc2c(O)ccc3ccccc23)cc1	-1.8	-11.8	3.3	59.2*	6.3	15.2*
C/C(CC(=O)Nc1cc(C)ccn1)=N\NC(=O)c1cccc(F)c1	nt	-4.8	0.4	43.4*	-3.9	33.1*
O=C(O)c1ccc(=O)[nH]n1	41.0*	nt	nt	nt	nt	nt
